Screening data (PubChem)
Shown are actives, neighbours in structure and some others; about 28% of the full set was active somewhere.
CYP2C19 activ = increases human CYP2C19 enzyme activity; 96,000 tested, under 10 active; activation factor at 5 µM; recombinant CYP2C19, luciferin-H EGE luminescence; hits give high values; 0 = fully inhibited enzyme, 1 = untreated enzyme; AID 1025; P33261;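 active = activation factor of at least 2 at 5 µM in the primary screen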;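 note: 0 = wells with 2.5 mM tranylcypromine and 1 = vehicle-only wells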
CYP2C19 inh = inhibitors of human CYP2C19. CYP2C19 Supersomes, luciferin-H EGE luminescence, 30 min. P33261. hit rate 21% among 96,000. inhibition, % at 5 µM. AID 778;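 active = CYP2C19 inhibition above a set limit at 5 µM in the primary screen, cut at about 50% in these data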;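 note: plate controls were negative control wells for no effect and 2.5 mM tranylcypromine positive control for full effect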
CYP2C9 inh = inhibitors of human CYP2C9; CYP2C9 Supersomes, luciferin-H conversion, luminescence; inhibition, % at 5 µM; hit rate 20% among 96,000;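 active = blocking of liver enzyme CYP2C9 beyond about 50% at 5 µM, limit read from the data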
Target sequence (P11712 whole entry, looked up): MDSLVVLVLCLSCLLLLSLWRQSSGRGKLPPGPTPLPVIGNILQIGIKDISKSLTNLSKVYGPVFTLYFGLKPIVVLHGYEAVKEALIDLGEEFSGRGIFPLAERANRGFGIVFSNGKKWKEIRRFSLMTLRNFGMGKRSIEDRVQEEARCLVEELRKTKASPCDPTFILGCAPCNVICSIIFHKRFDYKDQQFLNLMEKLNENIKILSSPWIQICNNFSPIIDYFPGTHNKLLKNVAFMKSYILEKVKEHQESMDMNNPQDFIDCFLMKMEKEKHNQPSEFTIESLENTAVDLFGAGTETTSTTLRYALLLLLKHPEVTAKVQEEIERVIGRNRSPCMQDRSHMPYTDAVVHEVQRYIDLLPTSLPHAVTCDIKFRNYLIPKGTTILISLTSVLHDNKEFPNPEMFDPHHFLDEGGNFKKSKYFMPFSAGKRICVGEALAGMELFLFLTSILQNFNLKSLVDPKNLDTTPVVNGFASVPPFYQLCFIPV
Pyk2 oligo antag = antagonists of human Pyk2 oligomerization; hit rate 0.83% among 99,000; z-score (the deposit names both 25 µM and 10 µM); Q14289; AID 1347419; Q293 cells, Pyk2 FERM NanoBiT luminescence; hits give low values;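 active = Z-score of -3 or lower, scaled per plate to the spread of control and sample wells; inactive = z-score above -3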;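 note: negative z-score means lost luminescence so less FERM oligomerization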
CYP2C9 activ = CYP2C9 (human) activation; P11712; recombinant CYP2C9, luciferin-H conversion, luminescence; hits give high values; factor 1 = untreated enzyme, 0 = blocked; activation factor at 5 µM; hit rate 1.4% among 96,000; AID 1024;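 active = activation factor of 2 or more for CYP2C9 at a 5 µM dose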;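 note: 0 = sulfaphenazole-blocked wells and 1 = vehicle-only wells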
Numbers without * were called inactive.

`CCn1c2ccccc2c2cc(NC(=O)CSc3nnc(-c4cccc(F)c4)o3)ccc21` gave CYP2C19 activ 0.1, CYP2C19 inh 90.8*, CYP2C9 inh 69.5*, Pyk2 oligo antag 1.61 and CYP2C9 activ 0.3.
For CCOC(=O)C1CN(S(=O)(=O)c2ccccc2)c2cc(S(=O)(=O)CC)ccc2O1 (stereo not drawn) the results were CYP2C19 activ 0.6, CYP2C19 inh 36.5, CYP2C9 inh 30.4, Pyk2 oligo antag 0.66 and CYP2C9 activ 0.7.
Screening CCS(=O)(=O)N1CCC(C(=O)NCCCN2CCCC2)CC1 returned CYP2C19 activ 1.2, CYP2C19 inh -20.5, CYP2C9 inh -18.8, Pyk2 oligo antag 0.57 and CYP2C9 activ 1.2.
Cc1ccc(C(=O)N2CCN(c3ccc(C(F)(F)F)cn3)CC2)cc1 was read as CYP2C19 activ 0.8, CYP2C19 inh 21.7, CYP2C9 inh 16.6, Pyk2 oligo antag 0.09 and CYP2C9 activ 0.8.
CCOC(=O)N1CCN(C(=O)C2CCN(S(=O)(=O)c3c(C)cc(C)cc3C)CC2)CC1 was read as CYP2C19 activ 0.8, CYP2C19 inh 22.5, CYP2C9 inh -240.7, Pyk2 oligo antag -0.74 and CYP2C9 activ 3.4*.
For O=c1cc(-c2ccccc2)n(S(=O)(=O)c2ccc3ccccc3c2)o1 the results were Pyk2 oligo antag 1.07.
Screening COc1ccc(Cl)cc1NC(=S)NCc1ccco1 returned CYP2C19 activ 0.3, CYP2C19 inh 71.1*, CYP2C9 inh -100.4, Pyk2 oligo antag 0.33 and CYP2C9 activ 2*.
For NC(=O)C1=NOC(CNc2ncc(C(F)(F)F)cc2Cl)C1 (stereo not drawn) the results were CYP2C19 activ 0.9, CYP2C19 inh 10.0, CYP2C9 inh -171.0, Pyk2 oligo antag 0.07 and CYP2C9 activ 2.7*.
Cc1cc(C)c(NC(=O)c2cnn(C)c2)c(C)c1 was read as Pyk2 oligo antag 0.91.
Screening Cc1cc(=O)[nH]c(Nc2ccc(C(=O)OC(C)C)cc2)n1 returned CYP2C19 activ 0.7, CYP2C19 inh 25.9, CYP2C9 inh 27.0, Pyk2 oligo antag -0.06 and CYP2C9 activ 0.7.
Screening CCCn1c(-c2ccc(OC)cc2)nc2nc3ccccc3nc21 returned CYP2C19 activ 1, CYP2C19 inh 2.1, CYP2C9 inh -8.4, Pyk2 oligo antag -1.99 and CYP2C9 activ 1.1.
CCn1c(SCCN2CCCCC2)nnc1-c1ccc(S(=O)(=O)N2CCOCC2)cc1 was read as CYP2C19 activ 0.9, CYP2C19 inh 10.0, CYP2C9 inh -2.7, Pyk2 oligo antag -0.44 and CYP2C9 activ 1.
CCOC(=O)CNC(=O)CSc1nc(C)cc(C)c1C#N was read as CYP2C19 activ 0.2, CYP2C19 inh 82.6*, CYP2C9 inh -91.5, Pyk2 oligo antag -0.03 and CYP2C9 activ 1.9.
Screening COC(=O)c1c(NC(=O)CC2SCC(C(=O)OC)NC2=O)sc2c1CCCC2 (stereo not drawn) returned CYP2C19 activ 0.3, CYP2C19 inh 68.7*, CYP2C9 inh -123.5, Pyk2 oligo antag -0.02 and CYP2C9 activ 2.2*.
`COc1ccccc1CNC(=O)CCCN1C(=O)COc2ccc(C)cc21` gave CYP2C19 activ 0.4, CYP2C19 inh 61.9*, CYP2C9 inh -39.2, Pyk2 oligo antag 0.21 and CYP2C9 activ 1.4.
For CCCN=C1N/C(=C\c2ccco2)C(=O)N1c1ccccc1 the results were CYP2C19 activ 0.9, CYP2C19 inh 11.6, CYP2C9 inh 22.1, Pyk2 oligo antag 0.03 and CYP2C9 activ 0.8.
`CCOc1ccccc1N1CCN(c2nc3ccccc3nc2C(C#N)C(=O)OC)CC1` (stereo not drawn) gave CYP2C19 activ 0.7, CYP2C19 inh 34.6, CYP2C9 inh 49.1, Pyk2 oligo antag -0.94 and CYP2C9 activ 0.5.
CCCSc1nnc(C(C)C)n1N was read as CYP2C19 activ 1.1, CYP2C19 inh -15.0, CYP2C9 inh -11.3, Pyk2 oligo antag 0.6 and CYP2C9 activ 1.1.
CC(C)(C)NC(=O)c1ccc(COc2ccccc2Br)o1 was read as CYP2C19 activ 0.6, CYP2C19 inh 43.7, CYP2C9 inh 10.4, Pyk2 oligo antag 0.09 and CYP2C9 activ 0.9.
For Cc1ccccc1OC1C(=O)N(Cc2ccc3c(c2)OCO3)C1c1sccc1C (stereo not drawn) the results were CYP2C19 activ 0.3, CYP2C19 inh 74.4*, CYP2C9 inh 81.5*, Pyk2 oligo antag -1.85 and CYP2C9 activ 0.2.
Screening CCOC(=O)N1CCC(n2c(SCC(=O)NCc3ccco3)nc3ccsc3c2=O)CC1 returned CYP2C19 activ 0.8, CYP2C19 inh 22.3, CYP2C9 inh 62.9*, Pyk2 oligo antag -0.22 and CYP2C9 activ 0.4.
`Nn1c(Nc2ccccc2)nc2sc3c(c2c1=O)CCC3` gave CYP2C19 activ 0.3, CYP2C19 inh 74.8*, CYP2C9 inh 97.6*, Pyk2 oligo antag -1.33 and CYP2C9 activ 0.
For COc1ccc2cc(C3(C)NC(=O)N(CC(=O)Nc4c(C)n(C)n(-c5ccccc5)c4=O)C3=O)ccc2c1 (stereo not drawn) the results were Pyk2 oligo antag 1.19.
`O=[N+]([O-])c1ccc(NC(=S)N/C(=N/CS(=O)(=O)c2ccccc2)c2ccccc2)cc1` gave CYP2C19 activ 0.7, CYP2C19 inh 28.8, CYP2C9 inh 57.8*, Pyk2 oligo antag -0.4 and CYP2C9 activ 0.4.
`CC1CCN(C(=S)NCCc2ccccc2)CC1` gave CYP2C19 activ 0.3, CYP2C19 inh 73.1*, CYP2C9 inh 39.1, Pyk2 oligo antag -0.18 and CYP2C9 activ 0.6.
`O=C(COC(=O)c1ccccc1OCc1ccccc1Cl)NC1CC1` gave CYP2C19 activ 0.5, CYP2C19 inh 53.0*, CYP2C9 inh 45.1, Pyk2 oligo antag -0.54 and CYP2C9 activ 0.5.
CCCCC(=O)N1CCCC(c2nc3c(nnn3Cc3cc(C)ccc3C)c(=O)[nH]2)C1 (stereo not drawn) was read as CYP2C19 activ 0.3, CYP2C19 inh 66.8*, CYP2C9 inh 86.7*, Pyk2 oligo antag -0.62 and CYP2C9 activ 0.1.
CCC(=O)NCCn1ccc2ccccc21 was read as CYP2C19 activ 1, CYP2C19 inh 2.5, CYP2C9 inh 7.2 and CYP2C9 activ 0.9.
For CCCCOC(=O)c1ccc(NC(=S)NC(=O)c2c(Br)c(C)nn2C)cc1 the results were Pyk2 oligo antag 0.8.
`O=C(c1cnc(N2CCN(c3ncccn3)CC2)c2ccccc12)N1CCN(c2ncccn2)CC1` gave CYP2C19 activ 0.6, CYP2C19 inh 41.9, CYP2C9 inh 64.0*, Pyk2 oligo antag -1.05 and CYP2C9 activ 0.4.
COc1ccc(/C=c2/sc3n(c2=O)NC2(c4ccccc4)N(C)C(=O)N(C)C2(c2ccccc2)N=3)cc1 (stereo not drawn) was read as CYP2C19 activ 0.6, CYP2C19 inh 40.0, CYP2C9 inh 59.8*, Pyk2 oligo antag -0.54 and CYP2C9 activ 0.4.
Screening CC(=O)NC1(C(F)(F)F)C(=O)Nc2c1c(=O)[nH]c(=O)n2Cc1ccco1 (stereo not drawn) returned CYP2C19 activ 1.3, CYP2C19 inh -25.9, CYP2C9 inh -24.2, Pyk2 oligo antag 1.43 and CYP2C9 activ 1.2.
`O=c1ccsn1Cc1ccccc1` gave CYP2C19 activ 1.1, CYP2C19 inh -7.3, CYP2C9 inh 38.5, Pyk2 oligo antag -0.41 and CYP2C9 activ 0.6.
